This passage reports Percent Effect results from ChEMBL document CHEMBL3988442, “University of Dundee, Small-Polar-MMV Screening Library” (2021).

What all share (design): scale not given: direction of the effect not stated beside the values
The target in assay [1] is Protein translocase subunit SecA (Escherichia coli (strain K12)) (UniProt P10408). As to the kind of experiment: Assay to Identify E. coli SecA ATPase Inhibitors. Type of assay: functional. Conditions: 30 µM.
Assay [2] addresses T1, Ubiquitin-activating enzyme e1, putative (Leishmania donovani (strain BPK282A1)) (UniProt E9BSI1).
T1 sequence (whole entry): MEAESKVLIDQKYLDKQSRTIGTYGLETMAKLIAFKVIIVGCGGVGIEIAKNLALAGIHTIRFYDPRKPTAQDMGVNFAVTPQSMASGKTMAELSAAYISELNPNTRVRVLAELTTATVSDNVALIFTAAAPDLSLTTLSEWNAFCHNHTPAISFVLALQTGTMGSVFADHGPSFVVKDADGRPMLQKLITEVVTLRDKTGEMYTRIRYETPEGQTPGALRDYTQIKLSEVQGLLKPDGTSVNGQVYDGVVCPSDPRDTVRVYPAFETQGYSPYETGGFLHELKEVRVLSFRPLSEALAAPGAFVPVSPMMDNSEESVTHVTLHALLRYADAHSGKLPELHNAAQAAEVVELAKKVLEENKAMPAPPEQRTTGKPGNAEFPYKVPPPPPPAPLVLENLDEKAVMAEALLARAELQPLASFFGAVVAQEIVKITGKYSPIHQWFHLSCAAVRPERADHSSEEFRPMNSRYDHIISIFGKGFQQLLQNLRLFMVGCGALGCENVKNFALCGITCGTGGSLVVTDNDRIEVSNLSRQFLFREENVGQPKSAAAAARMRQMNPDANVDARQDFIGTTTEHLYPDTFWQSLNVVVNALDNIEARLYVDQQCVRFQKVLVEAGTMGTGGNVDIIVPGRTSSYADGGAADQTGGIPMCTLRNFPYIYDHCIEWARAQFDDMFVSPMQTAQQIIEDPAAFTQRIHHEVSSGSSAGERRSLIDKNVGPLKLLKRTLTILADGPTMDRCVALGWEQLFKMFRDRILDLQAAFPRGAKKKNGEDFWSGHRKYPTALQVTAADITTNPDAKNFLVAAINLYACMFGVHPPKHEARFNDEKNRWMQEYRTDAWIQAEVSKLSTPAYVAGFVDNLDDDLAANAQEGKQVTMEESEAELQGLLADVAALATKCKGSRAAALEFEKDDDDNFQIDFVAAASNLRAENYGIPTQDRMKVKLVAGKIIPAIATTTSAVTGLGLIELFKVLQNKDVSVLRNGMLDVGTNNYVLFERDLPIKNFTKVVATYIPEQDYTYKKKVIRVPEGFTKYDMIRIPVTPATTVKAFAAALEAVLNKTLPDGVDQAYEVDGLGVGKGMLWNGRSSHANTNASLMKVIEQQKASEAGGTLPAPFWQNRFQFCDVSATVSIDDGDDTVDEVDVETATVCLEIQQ
As to the kind of experiment: Leishmania donovani Ubiquitin Activating Enzyme (LdE1). Type of assay: functional. Conditions: 30 µM.

Assay [3] concerns the target AMP-activated protein kinase, AMPK (Homo sapiens) (UniProt P54646+O43741+P54619+Q9UGJ0+Q9Y478+Q13131+Q9UGI9). Kind of assay: AMP-dependent Kinase enzyme assay. An in vitro enzyme assay that detects ADP turnover that is directly proportional to AMPK activity. This uses naive AMPK that is activated during the assay with MK-8722. Type of assay: functional. Conditions: 30 µM.

Assay [4] deals with Sialic acid-binding Ig-like lectin 9 (Homo sapiens) (UniProt Q9Y336). As to the kind of experiment: Hs-Siglec9 ALPHAscreen SOP 20170721. Particulars: 10 µM.
Chain of Sialic acid-binding Ig-like lectin 9 (Homo sapiens) (Q9Y336 whole entry): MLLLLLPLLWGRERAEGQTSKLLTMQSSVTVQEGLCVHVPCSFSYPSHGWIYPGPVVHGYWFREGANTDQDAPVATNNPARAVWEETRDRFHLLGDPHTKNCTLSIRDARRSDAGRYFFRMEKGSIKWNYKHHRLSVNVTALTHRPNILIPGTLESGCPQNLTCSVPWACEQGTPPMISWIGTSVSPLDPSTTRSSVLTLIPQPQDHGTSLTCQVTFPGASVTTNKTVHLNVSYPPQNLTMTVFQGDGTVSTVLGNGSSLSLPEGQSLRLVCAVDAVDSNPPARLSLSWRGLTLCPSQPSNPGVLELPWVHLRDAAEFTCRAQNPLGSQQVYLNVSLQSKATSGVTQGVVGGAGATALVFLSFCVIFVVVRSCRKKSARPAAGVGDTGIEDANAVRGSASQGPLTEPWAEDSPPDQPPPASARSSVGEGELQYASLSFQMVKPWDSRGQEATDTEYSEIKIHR
For assay [5], the system named is Trypanosoma cruzi. Kind of assay: Trypanosoma cruzi phosphomannomutase and mannose-1-phosphate guanylyltransferase assay. Type of assay: functional. Conditions: 10 µM.
In assay [6] the target is T2, Arginase-2, mitochondrial (Homo sapiens) (UniProt P78540).
T2 sequence (whole entry): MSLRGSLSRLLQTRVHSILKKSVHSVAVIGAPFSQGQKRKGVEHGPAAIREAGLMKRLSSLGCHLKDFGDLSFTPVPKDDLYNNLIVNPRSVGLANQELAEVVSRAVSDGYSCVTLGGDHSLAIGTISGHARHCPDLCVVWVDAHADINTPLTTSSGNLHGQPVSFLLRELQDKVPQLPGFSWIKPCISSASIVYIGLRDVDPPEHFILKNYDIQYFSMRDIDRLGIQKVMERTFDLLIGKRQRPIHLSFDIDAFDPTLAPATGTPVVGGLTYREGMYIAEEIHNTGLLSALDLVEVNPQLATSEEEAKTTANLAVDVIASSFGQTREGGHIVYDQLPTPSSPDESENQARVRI
As to the kind of experiment: in vitro enzyme assay to detect the production of urea directly proportional to the activity of Arginase II. Also: in the data most compounds retested in dose-response had high values. Type of assay: functional. Particulars: 33.3 µM.

The target in assay [7] is T3, Proteasome subunit beta (Trypanosoma cruzi) (UniProt O96673).
T3 sequence (whole entry): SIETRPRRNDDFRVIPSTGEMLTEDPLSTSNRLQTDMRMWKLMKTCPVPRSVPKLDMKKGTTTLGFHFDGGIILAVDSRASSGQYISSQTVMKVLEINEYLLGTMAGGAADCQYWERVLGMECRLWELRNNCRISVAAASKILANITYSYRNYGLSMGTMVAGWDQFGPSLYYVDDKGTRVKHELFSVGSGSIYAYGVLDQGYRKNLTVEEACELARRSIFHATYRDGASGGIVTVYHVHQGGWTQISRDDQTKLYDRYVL
Kind of assay: Trypanosoma cruzi proteasome chymotrypsin-like activity (TcProtChymo) assay. Also: in the data most compounds retested in dose-response had high values. Type of assay: functional. Conditions: 9.37 µM.

The species named for assay [8] is Homo sapiens. As to the kind of experiment: To identify inhibition of the IFN signalling (Jak-Stat) pathway via expression of an eGFP reporter gene under the control of an IFN-stimulated response element (ISRE) containing MxA promoter. The format is functional. Particulars: 30 µM. A general note: In a reporter assay the amount or activity of a reporter protein is the signal.

The target in assay [9] is T4, Tyrosyl-tRNA synthetase, putative (Trypanosoma cruzi (strain CL Brener)) (UniProt Q4DSP6).
T4 sequence (whole entry): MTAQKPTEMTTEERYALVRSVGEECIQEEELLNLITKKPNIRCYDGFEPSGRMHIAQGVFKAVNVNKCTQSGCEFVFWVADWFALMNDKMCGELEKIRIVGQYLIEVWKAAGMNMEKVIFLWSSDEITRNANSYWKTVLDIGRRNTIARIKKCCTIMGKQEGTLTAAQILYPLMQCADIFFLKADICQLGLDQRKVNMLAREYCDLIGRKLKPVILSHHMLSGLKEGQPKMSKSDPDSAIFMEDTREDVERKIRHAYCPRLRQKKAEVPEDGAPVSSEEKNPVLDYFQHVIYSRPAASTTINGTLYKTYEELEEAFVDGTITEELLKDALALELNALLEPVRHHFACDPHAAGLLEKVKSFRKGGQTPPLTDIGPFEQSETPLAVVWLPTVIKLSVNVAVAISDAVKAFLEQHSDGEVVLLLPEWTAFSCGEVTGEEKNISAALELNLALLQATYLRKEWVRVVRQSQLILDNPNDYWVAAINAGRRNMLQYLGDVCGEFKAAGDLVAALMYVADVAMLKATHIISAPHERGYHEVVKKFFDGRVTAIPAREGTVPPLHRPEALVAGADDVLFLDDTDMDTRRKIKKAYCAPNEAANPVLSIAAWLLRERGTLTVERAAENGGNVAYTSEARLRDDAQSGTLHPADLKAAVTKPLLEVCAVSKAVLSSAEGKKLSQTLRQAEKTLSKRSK
Kind of assay: Trypanosoma cruzi tyrosyl tRNA synthetase (TcYRS) _High Tyrosine SOP. Also: in the data most compounds retested in dose-response had high values. Type of assay: functional. Particulars: 30 µM.

Assay [10] addresses T4, Tyrosyl-tRNA synthetase, putative (Trypanosoma cruzi (strain CL Brener)). As to the kind of experiment: Trypanosoma cruzi tyrosyl tRNA synthetase (TcYRS) SOP. The format is functional. Particulars: 30 µM.
For assay [11], the target named is Chromo domain-containing protein 1 (Saccharomyces cerevisiae (strain ATCC 204508 / S288c) (Baker's yeast)) (UniProt P32657). As to the kind of experiment: ScCHD-1 Enzyme Inhibition Assay. Also: in the data most compounds retested in dose-response had high values. Type of assay: functional. Conditions: 30 µM.
Chain of Chromo domain-containing protein 1 (Saccharomyces cerevisiae (strain ATCC 204508 / S288c) (Baker's yeast)) (P32657 whole entry, the tested form may be a part): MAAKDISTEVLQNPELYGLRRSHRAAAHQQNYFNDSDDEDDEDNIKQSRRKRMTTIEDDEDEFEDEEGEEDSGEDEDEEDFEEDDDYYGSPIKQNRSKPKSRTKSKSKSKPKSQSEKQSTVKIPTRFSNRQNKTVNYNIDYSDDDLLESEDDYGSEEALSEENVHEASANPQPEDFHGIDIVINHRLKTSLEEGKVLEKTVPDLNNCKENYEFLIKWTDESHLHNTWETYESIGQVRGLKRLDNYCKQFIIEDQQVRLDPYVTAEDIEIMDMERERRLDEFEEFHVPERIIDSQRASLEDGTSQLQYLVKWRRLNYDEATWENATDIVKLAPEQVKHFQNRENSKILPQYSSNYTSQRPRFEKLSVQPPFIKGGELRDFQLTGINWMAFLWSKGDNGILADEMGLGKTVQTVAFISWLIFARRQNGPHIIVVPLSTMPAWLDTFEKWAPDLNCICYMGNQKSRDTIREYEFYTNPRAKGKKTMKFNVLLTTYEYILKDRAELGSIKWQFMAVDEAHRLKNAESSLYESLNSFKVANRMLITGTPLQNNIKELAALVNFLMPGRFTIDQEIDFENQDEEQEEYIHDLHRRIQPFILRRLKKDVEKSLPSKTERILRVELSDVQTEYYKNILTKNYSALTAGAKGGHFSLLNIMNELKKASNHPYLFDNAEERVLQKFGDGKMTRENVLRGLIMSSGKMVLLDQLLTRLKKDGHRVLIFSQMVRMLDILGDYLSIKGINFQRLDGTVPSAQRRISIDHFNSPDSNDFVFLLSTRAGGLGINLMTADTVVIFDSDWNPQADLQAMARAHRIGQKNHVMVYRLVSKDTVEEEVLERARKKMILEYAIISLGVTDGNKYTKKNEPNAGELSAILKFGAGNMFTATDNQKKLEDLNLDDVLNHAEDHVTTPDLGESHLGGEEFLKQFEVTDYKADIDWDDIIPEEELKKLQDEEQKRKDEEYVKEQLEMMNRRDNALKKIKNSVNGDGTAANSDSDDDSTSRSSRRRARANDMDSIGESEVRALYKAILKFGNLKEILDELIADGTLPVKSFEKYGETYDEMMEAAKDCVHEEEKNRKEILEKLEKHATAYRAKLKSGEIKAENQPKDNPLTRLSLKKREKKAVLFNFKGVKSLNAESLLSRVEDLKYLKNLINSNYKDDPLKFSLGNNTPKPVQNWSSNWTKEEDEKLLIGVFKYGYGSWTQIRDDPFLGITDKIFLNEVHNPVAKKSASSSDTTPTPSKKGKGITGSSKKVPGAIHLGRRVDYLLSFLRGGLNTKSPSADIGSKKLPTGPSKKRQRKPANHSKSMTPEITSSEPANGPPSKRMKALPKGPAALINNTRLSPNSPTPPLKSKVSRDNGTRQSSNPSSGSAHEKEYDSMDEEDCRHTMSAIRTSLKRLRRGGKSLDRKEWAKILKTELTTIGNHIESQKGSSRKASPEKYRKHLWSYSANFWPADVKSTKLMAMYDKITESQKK

For some of these results: Measured potencies and affinities stand elsewhere.

Chain of Protein translocase subunit SecA (Escherichia coli (strain K12)) (P10408 whole entry): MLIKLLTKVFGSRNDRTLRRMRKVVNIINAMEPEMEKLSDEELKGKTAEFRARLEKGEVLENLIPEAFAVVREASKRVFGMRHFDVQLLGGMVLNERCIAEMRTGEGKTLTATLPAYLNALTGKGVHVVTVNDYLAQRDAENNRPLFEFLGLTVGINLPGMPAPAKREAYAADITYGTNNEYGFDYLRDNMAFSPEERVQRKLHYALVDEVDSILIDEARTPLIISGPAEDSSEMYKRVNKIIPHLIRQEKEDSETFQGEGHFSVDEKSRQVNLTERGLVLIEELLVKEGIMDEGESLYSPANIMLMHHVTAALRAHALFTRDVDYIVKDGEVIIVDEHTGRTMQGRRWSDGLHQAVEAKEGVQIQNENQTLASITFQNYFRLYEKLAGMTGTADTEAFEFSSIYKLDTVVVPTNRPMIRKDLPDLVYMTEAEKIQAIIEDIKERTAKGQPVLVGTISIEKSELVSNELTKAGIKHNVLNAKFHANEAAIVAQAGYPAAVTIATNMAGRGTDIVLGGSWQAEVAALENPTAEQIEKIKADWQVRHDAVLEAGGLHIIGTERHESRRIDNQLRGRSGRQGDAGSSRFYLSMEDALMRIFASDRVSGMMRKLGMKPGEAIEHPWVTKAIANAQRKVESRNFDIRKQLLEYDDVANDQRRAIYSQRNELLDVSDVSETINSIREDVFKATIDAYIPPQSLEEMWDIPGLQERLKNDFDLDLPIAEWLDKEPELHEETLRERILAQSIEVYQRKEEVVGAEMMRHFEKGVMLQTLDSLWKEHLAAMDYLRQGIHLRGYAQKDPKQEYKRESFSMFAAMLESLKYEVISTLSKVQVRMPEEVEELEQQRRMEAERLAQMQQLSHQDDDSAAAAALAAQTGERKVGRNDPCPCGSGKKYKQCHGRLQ

As to `CNc1cc(C)nc(C2CN(Cc3cc[nH]n3)CCO2)c1` (stereo unspecified), the Percent Effect in assay [1] was -2.72%; in assay [2], 1.35%; in assay [3], 11.4%; in assay [4] it was -2.27%; in assay [5], -7.51%; in assay [6] it was -6.26%. Besides, the Percent Effect in [7] was -0.156%; in [8] it was -17.5%; in assay [9], 0%; in [10], 3.9%; in assay [11], -10.1%.
For the compound `CN(C)C(=O)C1CN(Cc2cscn2)CCN(S(C)(=O)=O)C1` (stereo unspecified), the Percent Effect in assay [1] is -11.5%; in assay [2] it was 17.6%; in [3], -0.331%; in [4], 3.06%; in assay [5] it was 1.98%; in assay [6], -1.16%. Moreover, the Percent Effect in assay [7] was 6.55%; in assay [8], 2.48%; in [9] it was 7.53%; in assay [10], 19.5%; in [11], -22.4%.
For the compound `CC1=N[C@@]2(CC[C@@H]3CN(S(=O)(=O)CC(C)C)C[C@@H]32)C(=O)N1CC(C)C`, the Percent Effect in assay [1] is -5.41%; in assay [2], 5.41%; in assay [3], 5.56%; in assay [4] it was -6.18%; in assay [5] it was -2.64%; in [6], 2.23%. Further, the Percent Effect in [7] is 23.8%; in assay [8], -9.78%; in [9], 3.24%; in assay [10] it was 10.3%; in assay [11], -0.878%.
As to `O=C(CCn1ccccc1=O)Nc1ccc(F)c(Cl)c1`, the Percent Effect in assay [1] is -5.08%; in assay [2], 8.11%; in assay [3], -4.38%; in [4] it was 0.784%; in assay [5], -2.44%; in assay [6], 3.72%. Also, the Percent Effect was 10.7% in assay [7]; -1.47% in [8]; 4.3% in assay [9]; 6.17% in assay [10]; -7.68% in [11].
Turning to `Cc1n[nH]c(C)c1C1CCCN1C(=O)CNC(=O)C(C)(C)C` (stereo unspecified), the Percent Effect is -0.905% in [1]; 8.22% in assay [2]; 0.299% in assay [3]; 14% in [4]; 2.74% in assay [5]; 20.9% in assay [6]. The Percent Effect was 11.5% in assay [7]; -2.46% in assay [8]; 0% in assay [9]; 5% in [10]; -4.49% in assay [11].
Regarding `Cc1cc(CN2CCN(C(=O)NC(C)c3cccnc3)CC2)on1` (stereo unspecified), the Percent Effect is -2.66% in assay [1]; 13.2% in assay [2]; -2.63% in assay [3]; 3.25% in assay [4]; 8.08% in assay [5]; 1.92% in assay [6]. Also, the Percent Effect in [7] was 10.7%; in [8], 2.49%; in assay [9], -0.49%; in assay [10], 19.5%; in [11] it was -6.79%.
Turning to `Cc1nn(C)c(Cl)c1C1CCCN1C(=O)c1cc(Cl)c[nH]1` (stereo unspecified), the Percent Effect in assay [1] was -2.13%; in assay [2], 2.7%; in [3], 0.443%; in assay [4] it was 9.97%; in assay [5] it was -1.79%; in assay [6], 2%. The Percent Effect in assay [7] is -1.62%; in assay [8], 2.15%; in assay [9], 7.39%; in assay [10], 3.7%; in assay [11] it was 2.56%.
Take `O=C(c1csc(-c2cccs2)n1)N1CCCC1Cn1cccn1` (stereo unspecified): the Percent Effect is -3.61% in [1]; 10.5% in [2]; -6.24% in [3]; 3.2% in assay [4]; -3.83% in [5]; 1.08% in [6]. Also, the Percent Effect in assay [7] was -4.99%; in assay [8], -2.06%; in assay [9], 3.45%; in [10], 6.17%; in assay [11], 0.105%.
As for `CN1CCC(c2nnc(CN3CCC(O)CC3)n2C)CC1`, the Percent Effect is -3.38% in assay [1]; 8.22% in [2]; 6.23% in [3]; -1.15% in assay [4]; -1.76% in assay [5]; 1.82% in assay [6]. Moreover, the Percent Effect in [7] was 8.87%; in assay [8] it was 1%; in assay [9], 4.3%; in assay [10], 15%; in assay [11], -4.74%.
As to `CC(NC(=O)CNCCn1cccn1)c1ccc2c(c1)OCCO2` (stereo unspecified), the Percent Effect in assay [1] is -2.65%; in [2], -7.79%; in [3], 0.13%; in [4] it was 7.51%; in [5], 5.62%; in assay [6] it was 1.07%. Besides, the Percent Effect in assay [7] was 7.6%; in assay [8], -0.448%; in assay [9], 8.74%; in assay [10], 9.76%; in assay [11], -7.52%.
For `CN(CCn1nc2ccccn2c1=O)CC(=O)N1CCCC1`, the Percent Effect in [1] is -5.53%; in assay [2] it was 0%; in assay [3] it was 6.84%; in assay [4] it was 5.95%; in [5], -6.33%; in assay [6], 3.55%. Further, the Percent Effect came to 11.6% in [7]; 15.5% in assay [8]; 3.19% in [9]; 2.6% in assay [10]; 29.3% in assay [11].
